MEX-5 binding: C. elegans MEX-5 TCR-2 RNA binding activity. AID 1832. MEX-5/FITC-TCR2 RNA binding, fluorescence polarization; active compounds read low. activity score (negative = inhibition of binding), % at 10 µM. actives 0.38% (n = 300,000). Q9XUB2;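 active means inhibition past about -25% in most replicates, and total fluorescence under double the plate's negative control median, limit read from the data; inconclusive means replicates evenly split on the limit, or fluorescence at least double controls; inactive means too little inhibition in most replicates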
eLon inh: inhibitors of E. coli Lon protease; actives 0.42% (n = 360,000); inhibition, % at 7.94 µM; purified E. coli Lon protease, fluorescence polarization; P0A9M0; in the data active means inhibition above about 13%, passing the limit was not always enough
BCLXL inh: inhibitors of human Bcl-xL. Q07817. GST-Bcl-xL / FITC-Bim BH3 peptide fluorescence polarization. inhibition, % at 10.9 µM. actives 0.7% (n = 320,000);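 active means inhibition above the mean of all tested compounds plus 3 SD, cutoff set per campaign, cut at about 30% in these data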;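 further: inhibitors lower millipolarization by displacing the labeled peptide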
Target sequence (Q07817 whole entry, looked up): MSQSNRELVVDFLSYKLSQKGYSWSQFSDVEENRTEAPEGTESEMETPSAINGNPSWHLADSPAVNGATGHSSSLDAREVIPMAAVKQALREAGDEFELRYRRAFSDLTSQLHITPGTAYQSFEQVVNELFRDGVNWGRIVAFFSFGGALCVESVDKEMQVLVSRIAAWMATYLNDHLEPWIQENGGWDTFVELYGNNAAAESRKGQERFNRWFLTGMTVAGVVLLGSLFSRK
GLD-1 TGE inh: GLD-1-TGE RNA interaction inhibition (C. elegans) | AID 2280 | actives 0.44% (n = 320,000) | purified GLD-1 + fluorescein TGE RNA, fluorescence polarization | Q17339 | inhibition, % at 5.96 µM;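 active means percent inhibition above a per-plate cutoff, the plate mean of test compounds plus 3 SD, cut at about 30% in these data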
MCL1-BIM inh: inhibitors of human MCL1 binding to BIM-BH3 peptide | actives 0.68% (n = 320,000) | inhibition, % at 10.9 µM | AID 2057 | GST-MCL1 / FITC-Bim-BH3 fluorescence polarization | Q07820;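 active means inhibition above the mean inhibition of all tested compounds plus 3 SD, set per campaign, cut at about 40% in these data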;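 further: higher means more loss of mP so more displacement of Bim peptide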
Target sequence (Q07820 whole entry, looked up): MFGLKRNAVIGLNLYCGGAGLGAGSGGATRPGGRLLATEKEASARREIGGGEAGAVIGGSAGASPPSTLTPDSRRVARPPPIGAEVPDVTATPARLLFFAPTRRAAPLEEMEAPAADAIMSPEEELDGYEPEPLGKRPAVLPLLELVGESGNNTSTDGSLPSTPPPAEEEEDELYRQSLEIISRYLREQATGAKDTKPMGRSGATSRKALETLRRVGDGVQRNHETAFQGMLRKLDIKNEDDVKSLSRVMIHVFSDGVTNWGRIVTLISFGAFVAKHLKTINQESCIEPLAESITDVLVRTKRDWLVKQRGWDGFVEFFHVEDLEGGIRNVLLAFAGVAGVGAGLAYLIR
EBV gp42 block: EBV gp42 inhibition; Q1HVG2; Fluorescence polarization binding assay, mP read-out; inhibition, % (tested at 21.74 µM); actives 0.42% (n = 220,000); in the data active means inhibition above about 50%
BCLXL inh confirm: Bcl-xL (human) inhibition, MCL1 counter-screen confirmation. shares compounds with MCL1-BIM inh. GST-Bcl-xL / FITC-Bim BH3 peptide FP binding. inhibition, % at 10.9 µM. actives 54% (n = 1,700);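 active means inhibition above a cutoff equal to the mean inhibition of all tested compounds plus 3 SD, cut at about 30% in these data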
MCL1 BIM confirm: confirmation of human MCL1 and BIM-BH3 interaction inhibitors; shares compounds with MCL1-BIM inh; GST-MCL1 / FITC-Bim-BH3 fluorescence polarization; inhibition, % at 10.9 µM; actives 61% (n = 1,700); AID 2168;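 active means inhibition above the average of all tested compounds plus 3 SD, cut at about 40% in these data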
Hits are given with their value; . = inactive; ? = inconclusive; / = no result given; + = active, no number. A selection: hits, their analogues and other compounds. The true share with any hit is near 1.4%.

SMILES	MEX-5 binding	eLon inh	BCLXL inh	GLD-1 TGE inh	MCL1-BIM inh	EBV gp42 block	BCLXL inh confirm	MCL1 BIM confirm
COc1cc(NC(C)CCCN)c2ncccc2c1 (stereo not given)	.	.	44	.	53	/	32	50
CC(=O)Nc1ccc(NC(=O)C2CCCN(S(=O)(=O)c3ccc(-n4cnnn4)cc3)C2)cc1 (stereo not given)	.	.	.	.	.	/	/	/
COCCCNC(=O)/C(C#N)=C/c1ccc(OCC(=O)O)c(OC)c1	.	.	.	.	57	.	.	.
COc1ccccc1CC(=O)Nc1ncc(C)s1	.	.	.	.	.	/	/	/
COc1ccc(NC(=O)N2c3ccc(OC)cc3C(C)=CC2(C)C)cc1	.	.	.	.	.	.	/	/
CC(C)Cn1nc(C(=O)Nc2cccc(C(=O)NC3CC3)c2)c2ccccc2c1=O	/	.	.	.	.	/	/	/
CCOC(=O)CNC(=O)CCc1nnc2ccc(N3CCC(C)CC3)nn12	.	.	.	.	.	/	/	/
Oc1ccc(Nc2ccc3ccccc3c2)cc1	/	.	/	/	/	/	/	/
CCCCC1=CC2=C(c3ccco3)C(=O)C(C)(OC(=O)c3ccc(OC)cc3)C(=O)C2=CN1C1CCCC1 (stereo not given)	-28.6	/	112.5	91.9	135.4	/	64.0	79.2
CC1(C)Cc2c(C#N)c(N)sc(=S)c2CS1	.	.	57.0	47.5	70.7	.	70.5	88.3
CC(C)=CCC[C@H](C)CC1Cc2[nH]c(=S)[nH]c(=O)c2C(c2ccc(Cl)cc2)O1 (stereo not given in full)	/	.	/	/	/	/	/	/
Cc1cccc(NC(=O)CSc2nnc(-c3ccco3)c(-c3ccco3)n2)c1	/	.	/	/	/	.	/	/
O=C(c1ccccc1)c1ccc(O)cc1O	?	.	134	79	154	67	123	137
Cc1ccc(-c2cc(C(=O)NCc3ccco3)c3ccccc3n2)o1	.	.	.	.	51.4	.	30.3	58.4
O=C(N/N=C/c1ccc(F)cc1)c1cc(-c2ccco2)nc2ccccc12	.	.	.	.	64.1	82.9	32.9	80.1
[O-]c1c[n+](-c2ccc(-[n+]3cc([O-])on3)cc2)no1	.	.	.	.	.	.	/	/
COc1cccc(C(c2c(N)[nH]c(=S)[nH]c2=O)c2c(N)[nH]c(=S)[nH]c2=O)c1	.	.	.	.	.	.	/	/
c1ccc(-c2cn3nc(-c4ccccc4)cnc3n2)cc1	/	.	.	.	.	.	/	/
CCOc1ccc(C2OC34CCCCC3C(C#N)(C#N)C2(C#N)C(=N)O4)cc1OC (stereo not given)	-29	34	143	130	167	.	107	133
COc1ccc(Cc2nnc(NC(=O)Cc3cccs3)s2)cc1OC	.	.	.	.	73.4	67.8	.	79.6
COc1ccc(C(=O)C(O)C(c2ccc(C)cc2)N2CCOCC2)cc1OC (stereo not given)	.	.	.	.	.	/	/	/
Brc1ccc(-c2cn3nc4c(nc3n2)CCCC4)cc1	.	.	75	42	79	.	45	44
Cc1cc(C(=O)N/N=C/C=C/c2cccc([N+](=O)[O-])c2)n[nH]1	.	.	.	.	.	.	/	/
Cc1cc(=O)cc(C)n1-c1ccc2c(c1)nc(C)n2-c1ccccc1	.	.	.	.	.	/	/	/
Cn1c(SCC(=O)Nc2ccc(F)cc2)nnc1C1CC1	.	.	.	.	176	/	.	.
SMILES	MEX-5 binding	eLon inh	BCLXL inh	GLD-1 TGE inh	MCL1-BIM inh	EBV gp42 block	BCLXL inh confirm	MCL1 BIM confirm
COC(OC)c1ccc(C#N)c(=O)[nH]1	.	.	.	.	.	.	/	/
CCn1c(SC(C)C(=O)O)nc2sc3c(c2c1=O)CCC3 (stereo not given)	/	.	.	.	44.2	51.6	.	51.7
CCCCC1=CC2=C(c3ccco3)C(=O)C(C)(OC(=O)c3ccc(OC)cc3)C(=O)C2=CN1CCCN(CC)CC (stereo not given)	.	.	49.3	33.9	53.3	.	157.9	+
CCOc1ccc2[nH]c(C)c(CN3CCOCC3)c(=O)c2c1	.	.	.	.	.	.	/	/
COC(=O)[C@]12CCCCC=C1N(CCC1=CCCCC1)C(=O)[C@H](CC(=O)NCc1cccc3ccccc13)C2	/	.	/	/	/	/	/	/
C=CCNC(=O)Cn1nnc(-c2ccc(-c3ccc(OC)cc3)cc2)n1	.	.	.	.	.	/	/	/
COC(=O)c1ccc(N)c(N=CC2=C(O)CC(C)(C)CC2=O)c1	.	.	87.0	72.6	89.1	.	.	.
COc1ccc(N2C(=O)c3ccccc3C2O)cc1 (stereo not given)	.	.	.	.	.	/	/	/
COc1cccc2c1NC(C(=O)O)C1CC=CC21 (stereo not given)	-76.4	.	78.5	.	96.2	62.5	57.3	90.0
CC(=O)Nc1ccc(NC(=O)CCn2c(=S)oc3ccccc32)cc1	.	.	.	.	.	.	/	/
CC(OC(=O)c1cc(=O)[nH]c2ccccc12)C(=O)c1ccccc1 (stereo not given)	.	.	.	.	143	.	.	.
Clc1ccc(-c2cn3nc4c(nc3n2)CCCC4)cc1	.	.	103.6	81.5	106.5	.	76.5	89.4
CC(C)NC(=O)c1cc(-c2ccc(F)cc2OC(C)C)n[nH]1	/	.	/	/	/	/	/	/
CCN(CC)CCNC(=O)c1ccc(NC(=O)c2cccc(-n3cnnn3)c2)cc1	.	.	.	.	.	/	/	/
COc1ccc(Cl)cc1C(=O)NNC(=O)CSc1nnc2ccccn12	.	.	.	.	40	.	.	.
CCCCN(C(=O)c1cccc(-n2cccc2)c1)c1c(N)n(CCC)c(=O)[nH]c1=O	.	.	.	.	55	/	.	51
CC(=O)c1ccc2c(c1)N(CCCN1CCC(CCO)CC1)c1ccccc1S2	/	.	.	.	44	/	.	.
CCC1=NNc2cccc3c(OC)ccc1c23	.	/	116	.	126	.	45	.
O=C(NC1CCCC1)c1ccc2nc(-c3ccco3)c(-c3ccco3)nc2c1	/	.	41	.	64	.	40	76
Cc1oc2c(cc(NS(=O)(=O)c3ccc(F)cc3)c3ccccc32)c1C(=O)O	.	.	.	.	.	/	/	/
COCCNC(=O)c1cc2nc3c(c(C(F)(F)F)n2n1)CCc1ccccc1-3	.	.	.	.	49.4	.	.	.
CCOC(=O)C/C(C)=N/NC(=O)CNc1cccc(Cl)c1C	.	.	.	.	42.8	.	.	.
CCN1CCc2c(C#N)c(N3CCOCC3)nc(NCc3ccccc3)c2C1	.	.	/	/	/	/	/	/
COc1cc(NCCCCCCN)c2ncccc2c1OC	/	.	/	/	/	/	/	/

Bioassay records from PubChem.
